Here are results for 40 compounds from the supplement of paper PMC8253809.

For the assay, the system named is HGGX39 (paediatric high-grade glioma line). The assay can be described thus: growth inhibition (% activity, log2 RLU normalised to DMSO / staurosporine); higher = more growth inhibition. The note with it: 33 µM. A digest of the protocol: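 On Geltrex-coated 384-well plates, pHGG cell lines and H9-derived neural stem cells were grown with approved drugs pinned in at a single final concentration of about 33 μM, in triplicate, for 7 days at 37 °C, 5% CO2. Per-plate normalisation of log2-transformed CellTiter-Glo luminescence to % activity between solvent and positive control wells followed. Each growth-inhibition value is the median over the replicates.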
For `C[C@]12C=CC(=O)C=C1CC[C@H]1[C@@H]3C[C@@H](O)[C@](O)(C(=O)CO)[C@@]3(C)C[C@H](O)[C@@]12F`, the growth inhibition is -0.649%. Then `NCCC(O)(P(=O)(O)O)P(=O)(O)O`, with 2.9%.

As for `CCC[C@@H]1C[C@@H](C(=O)N[C@@H]([C@H]2O[C@H](SC)[C@H](OP(=O)(O)O)[C@@H](O)[C@H]2O)[C@H](C)Cl)N(C)C1`, the growth inhibition was -2.23%. On to `CC(C)[C@H](N)C(=O)OCC(CO)OCn1cnc2c(=O)[nH]c(N)nc21` (stereo not given in full), for which the growth inhibition was 0.816%.

Regarding `Nc1ccc(S(=O)(=O)Nc2ccccn2)cc1`, the growth inhibition was found to be 0.333%. With `CCCCCCCCCCCCCCCCO` the figure was 2.94%; with `CC(CN(C)C)CN1c2ccccc2CCc2ccccc21` (stereo not given), 4.41%; with `NCCCC[C@H](N[C@@H](CCc1ccccc1)C(=O)O)C(=O)N1CCC[C@H]1C(=O)O`, -1.12%. Then `CC(N)C12CC3CC(CC(C3)C1)C2` (stereo not given), with 1.62%; and `CCCCCN(C)CCC(O)(P(=O)(O)O)P(=O)(O)O`, with 0.759%; and `CSc1ccc2c(c1)N(CCC1CCCCN1C)c1ccccc1S2` (stereo not given), with 2.69%. Then `CN/C(=N\CCSCc1nc[nH]c1C)NC#N`, with 1.68%. For the compound `CN[C@@H]1[C@H](O[C@H]2[C@H](O[C@H]3[C@H](O)[C@@H](O)[C@H](N=C(N)N)[C@@H](O)[C@@H]3N=C(N)N)O[C@@H](C)[C@]2(O)C=O)O[C@@H](CO)[C@H](O)[C@H]1O`, the growth inhibition came out at 0.505%. With `COc1cc2c(cc1O)CC[C@@H]1[C@@H]2CC[C@]2(C)[C@@H](O)CC[C@@H]12` the figure was 13.2%; with `CC(C)C[C@H](NC(=O)[C@H](O)[C@H](N)Cc1ccccc1)C(=O)O`, -2.32%. Take `CC=CC1=C(C(=O)O)N2C(=O)[C@@H](NC(=O)[C@H](N)c3ccc(O)cc3)[C@H]2SC1`: the growth inhibition was -1.99%. Then `Cc1cc2c(s1)Nc1ccccc1N=C2N1CCN(C)CC1`, with 4.5%; and `OC(Cn1cncn1)(Cn1cncn1)c1ccc(F)cc1F`, with 1.3%; and `CC(C)C[C@H](NC(=O)[C@H](Cc1ccccc1)NC(=O)c1cnccn1)B(O)O`, with 58.5%.

As for `Clc1ccccc1CN1CCc2sccc2C1`, the growth inhibition worked out at 4.15%. For the compound `CNC(CC(C)C)C(=O)NC1C(=O)NC(CC(N)=O)C(=O)NC2C(=O)NC3C(=O)NC(C(=O)NC(C(=O)O)c4cc(O)cc(O)c4-c4cc3ccc4O)C(O)c3ccc(c(Cl)c3)Oc3cc2cc(c3OC2OC(CO)C(O)C(O)C2OC2CC(C)(N)C(O)C(C)O2)Oc2ccc(cc2Cl)C1O` (stereo not given), the growth inhibition is -1.53%. Then `Nc1ccc(S(=O)(=O)Nc2ncccn2)cc1`, with 0.395%; and `COC1=C(OC)C(=O)C(CCCCCCCCCCO)=C(C)C1=O`, with 2.64%; and `C=C[C@H]1CN2CC[C@H]1C[C@H]2[C@H](O)c1ccnc2ccc(OC)cc12`, with 3.17%.

Take `COC(=O)C1=C(C#N)NC(C)=C(C(=O)OC(C)C)C1c1cccc([N+](=O)[O-])c1` (stereo not given): the growth inhibition was -1.34%. With `CS(=O)(=O)c1ccc(C(=O)Nc2ccc(Cl)c(-c3ccccn3)c2)c(Cl)c1` the figure was 5.46%. Then `N=C(N=C(N)N)N1CCOCC1`, with 2.32%. Regarding `CCOC(=O)c1c(CSc2ccccc2)n(C)c2cc(Br)c(O)c(CN(C)C)c12`, the growth inhibition was determined as 0.0757%. Then `CCC[C@H](N[C@@H](C)C(=O)N1[C@H](C(=O)O)C[C@@H]2CCCC[C@@H]21)C(=O)OCC`, with 2.66%; and `CC(=O)OCC(=O)[C@@]12N=C(C)O[C@@H]1C[C@H]1[C@@H]3CCC4=CC(=O)C=C[C@]4(C)[C@H]3[C@@H](O)C[C@@]12C`, with 3.17%; and `CCCNC(C)C(=O)Nc1c(C)csc1C(=O)OC` (stereo not given), with 3.43%.

Regarding `Clc1ccc(C(Cn2ccnc2)OCc2csc3c(Cl)cccc23)c(Cl)c1` (stereo not given), the growth inhibition was determined as 8.8%. Then `COc1ccccc1OCCNCC(O)COc1cccc2[nH]c3ccccc3c12` (stereo not given), with 5.74%; and `O=C1O[C@H]([C@@H](O)CO)C([O-])=C1O.[Na+]`, with -3.28%. Then `CC(C)NCC(O)c1ccc(NS(C)(=O)=O)cc1` (stereo not given), with 0.329%. Then `Cn1nnc2c(C(N)=O)ncn2c1=O`, with -1.58%; and `O=C(Nc1cccc2c(=O)cc(-c3nnn[nH]3)oc12)c1ccc(OCCCCc2ccccc2)cc1`, with 2.23%; and `CN1CCC(=C2c3ccccc3CCc3sccc32)CC1`, with 7.57%.

With `Clc1ccc(CCC(Cn2ccnc2)Sc2c(Cl)cccc2Cl)cc1` (stereo not given), the growth inhibition was determined as 13.2%. As for `COC(=O)[C@@H]1CC2=CC(=O)CC[C@]2(C)[C@@]23O[C@@H]2C[C@@]2(C)[C@@H](CC[C@@]24CCC(=O)O4)[C@H]13`, the growth inhibition was 1.45%.
